PubChem BioAssay
Calls of active or inactive are those of the source. Unless noted, no rule for the calls is given here.

Experiments:
[1] = compounds binding Alexa647 anti-His antibody – biochemical, small-molecule microarray, 635 nm fluorescence, artefact control for SMM control protein annotation, primary screen (AID 1128); conditions: higher = more signal;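 also: score merges feature fluorescence with signal-to-noise for each printed compound spot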
[2] = system: Human papillomavirus type 1a E7 protein (residues 1-88); test: HPV1a E7 small-molecule binders, primary screen, biochemical, small-molecule microarray, residues 1-88, 635 nm (AID 1129); conditions: small-molecule microarray binding, fluorescence 635 nm; higher = more signal
[3] = target: Focal adhesion kinase 1 (Homo sapiens) (UniProt Q05397); test: PTK2 protein binding on printed compound slides – biochemical, small-molecule microarray, 635/667 nm fluorescence, BSA, DTT, primary screen (AID 1130); conditions: 635 nm fluorescence, higher = more signal;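 also: composite of spot emission at 667 nm and signal to noise over triplicate slides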
[4] = system: Fibrinogen (Alexa647-labelled); test: Alexa647-fibrinogen binding to printed small molecules – biochemical, small-molecule microarray, 635/667 nm fluorescence, artefact control for SMM control-protein annotation, profiling panel (AID 1131); conditions: fibrinogen-A647 binding fluorescence, higher = more signal;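 also: z-score merges 667 nm fluorescence with per-spot signal-to-noise over triplicate slides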
[5] = target: Follistatin (Homo sapiens) (UniProt P19883); test: FST protein binding to printed compounds – biochemical, small-molecule microarray, 635/667 nm fluorescence, primary screen (AID 1132); conditions: 635 nm fluorescence, higher = more signal
[6] = target: Fibroblast growth factor 2 (Homo sapiens) (UniProt P09038); test: basic fibroblast growth factor binding to printed compounds – biochemical, small-molecule microarray, 635/667 nm fluorescence, primary screen (AID 1133); conditions: FGF2, fluorescence 635/667, higher = more signal
[7] = JC-1 mitochondrial potential readout, lung cancer cells – cell-based, A549, JC-1 fluorescence, basal, 24 h, 100 nL, profiling panel (AID 1138); conditions: higher = more signal;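 also: A549 lung adenocarcinoma cells under basal conditions with no added stimulus; test concentration not given here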
[8] = system: Lefty1; test: Lefty1 protein binding to printed compounds – biochemical, small-molecule microarray, 635/667 nm fluorescence, primary screen (AID 1139); conditions: fluorescence 635/667, higher = more signal
[9] = system: wheat germ agglutinin (Triticum aestivum), Alexa647-labelled; test: Alexa647-WGA lectin binding to printed small molecules – biochemical, small-molecule microarray, 635/667 nm fluorescence, artefact control for SMM control-protein annotation, profiling panel (AID 1140); conditions: WGA-A647 binding, 635 nm fluorescence, higher = more signal;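 also: score merges 667 nm feature emission with signal to noise over triplicate slides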
[10] = target: Luciferin 4-monooxygenase (Photinus pyralis) (UniProt P08659); test: inhibition of purified Photinus pyralis luciferase – biochemical, luminescence, purified enzyme, 2006 set, primary screen (AID 1141); conditions: purified firefly luciferase, SteadyGlo luminescence, 30 min; higher = more signal, called active from +8 up or from −8 down;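 also: cell-free assay with purified firefly luciferase at 100 ng per well in PBS; test concentration not given here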
[11] = system: Wnt5a (protein binding on small-molecule microarray); test: small molecules binding Wnt5a protein – biophysical, small-molecule microarray, 635/667 nm fluorescence, primary screen (AID 1142); conditions: 635 nm fluorescence, higher = more signal;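 also: fluorescence read at 667 nm with signal to noise per printed feature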
[12] = ATP-based viability of Huh7 replicon cells – cell-based, CellTiter-Glo luminescence, basal, 48 h, cytotoxicity control for HCV replication inhibitor project, primary screen (AID 1143); conditions: higher = more signal, called active from +8 up or from −8 down;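 also: Huh7 hepatoma cells carrying a hepatitis C replication reporter with no stimulus; test concentration not given here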
[13] = Pseudomonas biofilm growth suppression – PAO1 strain, BacTiter-Glo luminescence, LB-PBS, primary screen (AID 1144); conditions: P. aeruginosa PAO1 biofilm, 12 h, higher = more signal
[14] = basal CRE-LacZ reporter activity in PC12 – cell-based, unstimulated, primary screen (AID 1145); conditions: no forskolin, luminescence, 4.5 h, higher = more signal, called active from +8 up or from −8 down
[15] = forskolin-driven CRE-LacZ activity in PC12 – cell-based, CRE-LacZ reporter, forskolin-stimulated, primary screen (AID 1146); conditions: luminescence, 4.5 h, higher = more signal, called active from +8 up or from −8 down;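 also: PC12 cells with 6xCRE LacZ reporter stimulated by forskolin 10 µM; beta-galactosidase reporter signal reflecting CREB driven transcription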
[16] = target: Streptavidin (Streptomyces avidinii) (UniProt P22629); test: compounds binding control protein streptavidin – biophysical, small-molecule microarray, 635/667 nm fluorescence, artefact control for SMM compound annotation, primary screen (AID 1147); conditions: higher = more signal;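 also: signal reflects streptavidin binding to arrayed compounds as a control protein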
[17] = probe aInhba binding on compound microarray – biochemical, small-molecule microarray, 635/667 nm fluorescence, primary screen (AID 1148); conditions: higher = more signal;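 also: score merges 667nm spot fluorescence with signal-to-noise for antibody binding to printed compounds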
[18] = target: Torsin-1A (Homo sapiens) (UniProt O14656); test: TOR1A wild-type binding on microarray – cell lysate, small-molecule microarray, lysate, 635/667 nm, primary screen (AID 1149); conditions: COS7 hTOR1A-WT lysate, 635 nm fluorescence, higher = more signal
[19] = target: Torsin-1A (Homo sapiens) (UniProt O14656); test: torsin A mutant lysate binding on microarrays – cell lysate, small-molecule microarray, COS7 lysate, 635/667 nm fluorescence, primary screen (AID 1150); conditions: COS7 hTOR1A mutant lysate, 635 nm fluorescence, higher = more signal;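 also: score pools 667 nm emission and signal to noise measuring lysate protein binding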
[20] = system: Sonic hedgehog protein (Shh); test: Sonic hedgehog microarray binding compounds – biochemical, small-molecule microarray, 635/667 nm fluorescence, primary screen (AID 1151); conditions: 635 nm fluorescence, higher = more signal;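 also: Shh protein binding to compounds spotted on small-molecule microarray slides; score combines spot fluorescence intensity with signal-to-noise across triplicate slides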

Sequence of Luciferin 4-monooxygenase (Photinus pyralis) (P08659 whole entry, looked up): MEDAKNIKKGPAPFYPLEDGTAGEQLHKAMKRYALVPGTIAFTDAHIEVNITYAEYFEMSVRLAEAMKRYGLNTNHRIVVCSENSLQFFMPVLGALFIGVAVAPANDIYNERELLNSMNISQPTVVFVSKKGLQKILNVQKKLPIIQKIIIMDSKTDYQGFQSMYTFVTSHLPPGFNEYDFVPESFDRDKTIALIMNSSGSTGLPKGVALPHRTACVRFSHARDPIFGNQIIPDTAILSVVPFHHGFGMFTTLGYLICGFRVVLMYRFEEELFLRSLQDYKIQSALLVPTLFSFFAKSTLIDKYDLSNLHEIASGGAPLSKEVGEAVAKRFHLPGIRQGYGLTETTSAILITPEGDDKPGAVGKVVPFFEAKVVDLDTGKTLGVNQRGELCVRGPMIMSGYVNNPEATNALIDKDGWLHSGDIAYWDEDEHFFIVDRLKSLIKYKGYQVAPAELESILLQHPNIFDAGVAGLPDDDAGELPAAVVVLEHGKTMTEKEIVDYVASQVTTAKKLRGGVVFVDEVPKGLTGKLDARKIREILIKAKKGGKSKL
Sequence of Streptavidin (Streptomyces avidinii) (P22629 whole entry, looked up): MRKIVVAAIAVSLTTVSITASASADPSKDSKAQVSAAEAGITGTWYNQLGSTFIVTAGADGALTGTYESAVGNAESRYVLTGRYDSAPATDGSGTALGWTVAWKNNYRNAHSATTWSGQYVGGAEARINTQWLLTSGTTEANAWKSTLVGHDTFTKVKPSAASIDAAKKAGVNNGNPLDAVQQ
Sequence of Focal adhesion kinase 1 (Homo sapiens) (Q05397 whole entry, looked up): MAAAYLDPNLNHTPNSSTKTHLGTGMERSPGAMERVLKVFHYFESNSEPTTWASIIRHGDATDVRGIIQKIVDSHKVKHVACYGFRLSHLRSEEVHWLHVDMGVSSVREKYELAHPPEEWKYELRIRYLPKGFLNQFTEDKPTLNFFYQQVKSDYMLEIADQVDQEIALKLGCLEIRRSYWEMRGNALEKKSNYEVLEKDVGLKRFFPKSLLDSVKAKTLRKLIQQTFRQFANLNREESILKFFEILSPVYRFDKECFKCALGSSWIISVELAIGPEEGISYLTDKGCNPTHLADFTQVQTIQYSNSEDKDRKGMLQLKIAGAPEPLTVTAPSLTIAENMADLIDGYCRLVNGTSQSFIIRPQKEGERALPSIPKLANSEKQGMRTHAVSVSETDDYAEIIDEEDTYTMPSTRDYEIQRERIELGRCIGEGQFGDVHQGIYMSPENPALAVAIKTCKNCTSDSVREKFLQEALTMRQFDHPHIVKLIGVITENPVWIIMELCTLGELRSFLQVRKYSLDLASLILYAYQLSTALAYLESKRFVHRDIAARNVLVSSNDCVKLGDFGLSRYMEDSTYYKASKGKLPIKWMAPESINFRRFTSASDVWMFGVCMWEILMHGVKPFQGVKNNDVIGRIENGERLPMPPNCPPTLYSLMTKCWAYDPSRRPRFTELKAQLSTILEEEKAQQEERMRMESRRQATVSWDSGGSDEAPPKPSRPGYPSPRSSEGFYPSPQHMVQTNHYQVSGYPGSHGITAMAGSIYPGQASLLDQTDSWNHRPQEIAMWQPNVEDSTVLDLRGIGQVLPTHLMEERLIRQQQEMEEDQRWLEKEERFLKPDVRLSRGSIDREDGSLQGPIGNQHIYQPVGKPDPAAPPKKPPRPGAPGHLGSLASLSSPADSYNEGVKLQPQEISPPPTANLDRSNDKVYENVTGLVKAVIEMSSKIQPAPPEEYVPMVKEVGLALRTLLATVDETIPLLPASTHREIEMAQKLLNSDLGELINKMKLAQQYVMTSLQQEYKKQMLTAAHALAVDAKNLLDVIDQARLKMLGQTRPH
Sequence of Torsin-1A (Homo sapiens) (O14656 whole entry, looked up): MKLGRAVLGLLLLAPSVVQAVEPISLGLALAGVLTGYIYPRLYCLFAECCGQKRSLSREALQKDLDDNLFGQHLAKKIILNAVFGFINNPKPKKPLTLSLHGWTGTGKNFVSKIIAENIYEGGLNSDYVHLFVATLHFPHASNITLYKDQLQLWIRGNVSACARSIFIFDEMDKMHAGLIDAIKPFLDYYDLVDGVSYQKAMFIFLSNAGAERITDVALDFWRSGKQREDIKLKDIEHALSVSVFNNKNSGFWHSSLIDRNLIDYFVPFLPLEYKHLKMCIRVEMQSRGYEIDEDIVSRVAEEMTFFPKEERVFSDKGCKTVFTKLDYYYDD
Sequence of Fibroblast growth factor 2 (Homo sapiens) (P09038 whole entry, looked up): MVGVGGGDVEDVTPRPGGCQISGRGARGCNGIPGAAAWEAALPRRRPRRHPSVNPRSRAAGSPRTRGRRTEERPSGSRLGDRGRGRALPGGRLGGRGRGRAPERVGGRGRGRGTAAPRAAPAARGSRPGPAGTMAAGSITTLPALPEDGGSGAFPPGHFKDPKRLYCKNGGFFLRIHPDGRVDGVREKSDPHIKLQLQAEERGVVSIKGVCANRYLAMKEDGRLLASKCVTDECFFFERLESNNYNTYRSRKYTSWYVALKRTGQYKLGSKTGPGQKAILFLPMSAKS
Sequence of Follistatin (Homo sapiens) (P19883 whole entry, looked up): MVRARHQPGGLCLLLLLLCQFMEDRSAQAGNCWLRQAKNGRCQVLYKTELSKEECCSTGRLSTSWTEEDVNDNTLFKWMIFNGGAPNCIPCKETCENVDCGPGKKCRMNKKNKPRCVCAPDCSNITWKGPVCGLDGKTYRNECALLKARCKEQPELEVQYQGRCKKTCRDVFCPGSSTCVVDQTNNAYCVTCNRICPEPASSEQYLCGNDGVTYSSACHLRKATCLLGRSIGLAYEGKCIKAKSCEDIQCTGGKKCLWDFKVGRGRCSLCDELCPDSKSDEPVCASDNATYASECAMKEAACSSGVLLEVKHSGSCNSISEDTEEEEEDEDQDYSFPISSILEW

Cc1c(NC(=O)/C(C#N)=C/c2ccccc2Cl)c(=O)n(-c2ccccc2)n1C
composite z-score [1]: 0.228 | composite z-score [2]: 0.654 | composite z-score [3]: -0.0387 | composite z-score [4]: 0.425 | composite z-score [5]: 0.255 | composite z-score [6]: -0.0318 | z-score [7]: 0.886 | composite z-score [8]: -0.0835 | composite z-score [9]: 0.195 | z-score [10]: -0.805 (inactive) | composite z-score [11]: 0.27 | z-score [12]: -2.11 (inactive) | z-score [13]: -0.543 (inactive) | z-score [14]: -0.321 (inactive) | z-score [15]: -1.21 (inactive) | composite z-score [16]: 1.73 | composite z-score [17]: -0.0195 | composite z-score [18]: 0.461 | composite z-score [19]: 0.159 | composite z-score [20]: 0.0651

C=C[C@@H](C)[C@@H](OC(=O)Nc1ccc(SC)cc1)c1ccc(OCCO)cc1
composite z-score [1]: 1.51 | composite z-score [2]: 1.21 | composite z-score [3]: 0.462 | composite z-score [4]: 0.719 | composite z-score [5]: 0.0078 | composite z-score [6]: 0.0877 | z-score [7]: -1.64 | composite z-score [8]: 0.191 | composite z-score [9]: 1.04 | z-score [10]: -4.2 (inactive) | composite z-score [11]: 0.382 | z-score [12]: -3.1 (inactive) | z-score [13]: -0.882 (inactive) | z-score [14]: 0.236 (inactive) | z-score [15]: -0.162 (inactive) | composite z-score [16]: 0.929 | composite z-score [17]: -0.151 | composite z-score [18]: 0.495 | composite z-score [19]: 1.04 | composite z-score [20]: 0.487

CC(C)C[C@@H]1NC(=O)[C@@]23C(=O)N[C@@H](Cc4ccccc4)C2[C@H](C)[C@@]2(C)O[C@H]2C3/C=C/C/C=C\CNC(=O)[C@@H](C)NC1=O (stereo not given in full)
composite z-score [1]: -0.471 | composite z-score [2]: -0.522 | composite z-score [3]: -0.647 | composite z-score [4]: -0.67 | composite z-score [5]: 0.418 | composite z-score [6]: 0.901 | z-score [7]: 0.0204 | composite z-score [8]: 0.709 | composite z-score [9]: 0.808 | z-score [10]: 0.757 (inactive) | composite z-score [11]: -0.336 | z-score [12]: -0.611 (inactive) | z-score [13]: -0.944 (inactive) | z-score [14]: 0.662 (inactive) | z-score [15]: -0.268 (inactive) | composite z-score [16]: -0.823 | composite z-score [17]: -0.348 | composite z-score [18]: 0.056 | composite z-score [19]: -0.196 | composite z-score [20]: 1.29

CN1C=C(C(=O)OCCS(C)(=O)=O)C(C(=O)OCCS(C)(=O)=O)=CC(c2ccc(CO)cc2)=CC1c1cccs1 (stereo not given)
composite z-score [1]: 1.48 | composite z-score [2]: 0.577 | composite z-score [3]: 0.0037 | composite z-score [4]: 0.983 | composite z-score [5]: 0.793 | composite z-score [6]: 0.509 | z-score [7]: 2.1 | composite z-score [8]: 0.644 | composite z-score [9]: 0.21 | z-score [10]: -1.63 (inactive) | composite z-score [11]: 0.0466 | z-score [12]: -1.3 (inactive) | z-score [13]: 0.637 (inactive) | z-score [14]: 2.34 (inactive) | z-score [15]: -1.45 (inactive) | composite z-score [16]: 1.42 | composite z-score [17]: 0.0659 | composite z-score [18]: 0.579 | composite z-score [19]: 0.713 | composite z-score [20]: 0.929

O=C1C2C=CC(C(O)C=Cc3ccc([N+](=O)[O-])cc3)N(Nc3ccccc3)C2C(=O)N1c1ccccc1 (stereo not given)
composite z-score [1]: 0.185 | composite z-score [2]: 1.2 | composite z-score [3]: 0.0142 | composite z-score [4]: 1.02 | composite z-score [5]: 1.24 | composite z-score [6]: 0.0395 | z-score [7]: -0.0492 | composite z-score [8]: 0.416 | composite z-score [9]: 0.932 | z-score [10]: -1.65 (inactive) | composite z-score [11]: 0.264 | z-score [12]: -0.132 (inactive) | z-score [13]: -0.633 (inactive) | z-score [14]: -0.143 (inactive) | z-score [15]: -0.148 (inactive) | composite z-score [16]: 1.53 | composite z-score [17]: 0.117 | composite z-score [18]: -0.283 | composite z-score [19]: 0.0565 | composite z-score [20]: 0.0063

COCCOC(=O)N1C(=O)[C@@]2(c3cc(C#Cc4ccc(OC)cc4)ccc31)[C@H](c1ccc(OCCO)cc1)N1[C@H](c3ccccc3)[C@H](c3ccccc3)OC(=O)[C@H]1[C@@H]2C(=O)Nc1nc2ccccc2s1
composite z-score [1]: 0.52 | composite z-score [2]: 1.16 | composite z-score [3]: 0.415 | composite z-score [4]: 0.707 | composite z-score [5]: 1.05 | composite z-score [6]: 0.464 | z-score [7]: -2.05 | composite z-score [8]: 0.676 | composite z-score [9]: 0.609 | z-score [10]: -1.27 (inactive) | composite z-score [11]: 0.144 | z-score [12]: -1.1 (inactive) | z-score [13]: 0.408 (inactive) | z-score [14]: 0.272 (inactive) | z-score [15]: -0.175 (inactive) | composite z-score [16]: 1.19 | composite z-score [17]: 0.164 | composite z-score [18]: 0.29 | composite z-score [19]: 0.461 | composite z-score [20]: 0.691

CCOC(=O)C[C@H]1[C@H](OC(=O)c2ccc(C(=O)c3ccccc3)cc2)[C@@H](NC(=O)CC(C)C)c2cc(OCCCO)ccc2N1C(=O)Cc1ccc(OC)cc1
composite z-score [1]: 0.201 | composite z-score [2]: 0.766 | composite z-score [3]: 0.721 | composite z-score [4]: 0.286 | composite z-score [5]: 0.264 | composite z-score [6]: 0.194 | z-score [7]: 0.911 | composite z-score [8]: -0.215 | composite z-score [9]: 0.675 | z-score [10]: -0.563 (inactive) | composite z-score [11]: 0.11 | z-score [12]: -0.349 (inactive) | z-score [13]: -0.356 (inactive) | z-score [14]: 0.731 (inactive) | z-score [15]: -0.117 (inactive) | composite z-score [16]: -0.0635 | composite z-score [17]: 0.128 | composite z-score [18]: 0.311 | composite z-score [19]: 0.498 | composite z-score [20]: -0.0145

C=CCN1C(=O)[C@]2(O[C@H](CCO)[C@@H]([Si](C)(C)c3ccc(OC)cc3)[C@@H]2C)c2cc(N3C(=O)COc4ccccc43)ccc21
composite z-score [1]: 1.3 | composite z-score [2]: 0.853 | composite z-score [3]: 0.179 | composite z-score [4]: 0.55 | composite z-score [5]: 0.618 | composite z-score [6]: 0.405 | z-score [7]: -1.46 | composite z-score [8]: 0.465 | composite z-score [9]: 0.441 | z-score [10]: -0.401 (inactive) | composite z-score [11]: 0.01 | z-score [12]: -8.07 (active) | z-score [13]: 0.518 (inactive) | z-score [14]: 27.2 (active) | z-score [15]: -3.5 (inactive) | composite z-score [16]: 0.435 | composite z-score [17]: -0.0245 | composite z-score [18]: -0.339 | composite z-score [19]: 0.072 | composite z-score [20]: 1.18

CCCNC(=O)[C@@]1(Sc2ccc(C)cc2)CC(=O)N(C2CCCCC2)[C@@H]1c1ccc(CO)cc1I
composite z-score [1]: 1.53 | composite z-score [2]: 1.2 | composite z-score [3]: 0.996 | composite z-score [4]: 0.146 | composite z-score [5]: -0.182 | composite z-score [6]: 0.128 | z-score [7]: 1.04 | composite z-score [8]: -0.351 | composite z-score [9]: 0.73 | z-score [10]: -0.0779 (inactive) | composite z-score [11]: 0.108 | z-score [12]: -2.76 (inactive) | z-score [13]: 0.687 (inactive) | z-score [14]: 0.272 (inactive) | z-score [15]: 1.38 (inactive) | composite z-score [16]: 0.133 | composite z-score [17]: -0.198 | composite z-score [18]: 0.0272 | composite z-score [19]: 0.197 | composite z-score [20]: -0.158

CCOC(=O)C1=C[C@@H](C(C)(C)C)N(S(=O)(=O)c2ccc(C)cc2)[C@H]1c1ccccc1
composite z-score [1]: 0.761 | composite z-score [2]: 1.16 | composite z-score [3]: 0.329 | composite z-score [4]: 0.706 | composite z-score [5]: 1.11 | composite z-score [6]: 0.136 | z-score [7]: 2.21 | composite z-score [8]: 0.523 | composite z-score [9]: 1.09 | z-score [10]: 0.756 (inactive) | composite z-score [11]: 0.251 | z-score [12]: -4.44 (inactive) | z-score [13]: 1.43 (inactive) | z-score [14]: 0.696 (inactive) | z-score [15]: -0.276 (inactive) | composite z-score [16]: 1.29 | composite z-score [17]: 0.27 | composite z-score [18]: 0.0214 | composite z-score [19]: 0.611 | composite z-score [20]: 0.871
